For 40 molecules, outcome results are on record in PubChem BioAssay AID1053124 (Broad Institute, 2014).

Potency and affinity values are given separately. Active and inactive are the calls of the source.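 The calls were made as follows: active = cell killing whose fitted half-effect concentration is at most twice the top valid dose tested; inconclusive = flat curve with 30 to 70% killing, or a poor fit; inactive = effect in the rising direction, plus the rest.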

A short description of the assay: viability loss in A549 lung cells – cell-based, ATP luminescence, cherry-pick, set 2, cytotoxicity control, dose response (AID 1053124). The conditions noted are these: ATP luminescence (CellTiter-Glo), 72 h; series mostly up to 26 µM. Background: In ATP-based viability assays light output follows the ATP content of the culture.
With `Cn1c2ccccc2c(=O)c2ccc(F)cc21`, the result was inactive.
For the molecule `COc1ccc(CCN=C(N)NS(=O)(=O)c2ccc(F)cc2)cc1`, the outcome was inactive.
For the molecule `N#Cc1ccc(OCC(=O)OCC(=O)N2CCc3ccccc32)cc1`, the outcome was inactive.
As for `Cc1noc(C)c1S(=O)(=O)N(CC(=O)N1CCCCCC1)c1ccc(C(C)C)cc1`, the call was inactive.
In the case of `Cc1nc2ccc(S(=O)(=O)Nc3ccc(-c4nc5cccnc5s4)cc3)cc2s1` it was “inactive”; in that of `COC(=O)C1=CN(Cc2ccc(OC)c(OC)c2)C=C(C(=O)OC)C1c1cccc(F)c1`, “inactive”; in that of `CCC(C)NC(=S)N1CCN(Cc2ccc3c(c2)OCO3)CC1` (stereo not given), “inactive”.
For `CC1CCN(S(=O)(=O)N2CCC(C(=O)NC3CCCC3)CC2)CC1` the value was “inactive”; for `CCOC(=O)c1c(NC(=O)CSc2ncccn2)sc2c1CCN(Cc1ccccc1)C2`, “inactive”; for `CCOc1ccc2nc(NCCCNS(=O)(=O)c3ccc(C)cc3)c(C#N)cc2c1`, “inactive”.
Consider `O=c1c2ccccc2n(CC(O)CN2CCCCC2)c2ccccc12` (stereo not given), for which the molecule was called inactive.
As for `COCCNC(=O)c1cc2c(=O)n3cccc(C)c3nc2n(Cc2ccncc2)c1=N`, the outcome was inactive.
Take `N#Cc1c(NCCCO)nc(NCc2ccccc2)c2c1CCN(Cc1ccccc1)C2`: the result was inactive.
For the molecule `Cn1nc(-c2ccc(Cl)cc2)c2cc(C(=O)N3CCN(c4ccccc4)CC3)sc21`, the molecule was classed as inactive.
Consider `CN1c2ccc(Cl)cc2C(=O)NC1C1CC=CCC1` (stereo not given), for which the call was inactive.
Take `Cc1ccc(-n2c(C)cc(/C=N/NC(=O)Cn3c4ccccc4c(=O)c4ccccc43)c2C)cc1`: the molecule was called inactive.
As for `CCOc1ccc2nc(NCCNC(=O)CC)c(C#N)cc2c1`, the call was inactive.
On to `CCOc1ccc(C2C(C#N)=C(N)Oc3cc(O)ccc32)cc1OCC` (stereo not given), for which the result was inactive.
For `Cc1ccc(S(=O)(=O)CCC(=O)OCC(=O)Nc2cccc(S(=O)(=O)N3CCCCC3)c2)cc1` the value was “inactive”.
Take `C[C@H](NC(=O)c1nc[nH]c1C(=O)N[C@@H](Cc1ccccc1)C(=O)OC(C)(C)C)C(=O)OCc1ccccc1`: the outcome was inactive.
Take `N#CC1=C(N)OC2=C(C(=O)CCC2)C1c1cc2c(cc1Br)OCO2` (stereo not given): the molecule was classed as inactive.
For `COc1ccc(C(=O)Oc2cc(N)n(S(=O)(=O)c3ccccc3)n2)cc1` the value was “inactive”.
With `O=C(O)C1=CC[C@@H](c2ccc(Cl)cc2)N(S(=O)(=O)c2ccc(Cl)cc2)[C@H]1c1ccc(F)cc1`, the outcome was inactive.
Turning to `CCOC(=O)C1CCCN(CCCc2ccccc2)C1` (stereo not given), the molecule was classed as inactive.
In the case of `CNNC(=S)NC1CC2CC1C1C=CCC21` (stereo not given) it was “inactive”; in that of `CCOc1ccc(S(=O)(=O)Nc2ccc(C(=O)N(CC)CC(=O)NCc3cccs3)cc2)cc1`, “inactive”.
For `Cc1cc(-c2ccccc2)c2ccc(NC(=O)C(C)(C)C)nc2n1`, the molecule was classed as inactive.
For `N#Cc1c2ccc(O)cc2n2ccccc12` the value was “inactive”; for `COCCN1C=C(C(=O)OC)C(c2ccc(Cl)cc2)C(C(=O)OC)=C1`, “inactive”.
On to `Cc1ccc(-n2nnnc2CNC(=O)C(=O)c2c[nH]c3ccccc23)cc1C`, for which the molecule was called inactive.
With `O=C(CCc1c[nH]c2ccccc12)OCC(=O)c1ccccc1`, the molecule was classed as inactive.
`CCn1c(=N)c(S(=O)(=O)c2ccccc2)cc2c(=O)n3ccccc3nc21`: the outcome was inactive.
Consider `CCOc1ccc2nc(NCCCNC(=O)c3cc(OC)c(OC)c(OC)c3)c(C#N)cc2c1`, for which the molecule was called inactive.
With `Cc1c(C(=O)NCc2ccc(Cl)c(Cl)c2)sc(=O)n1Cc1cccc(F)c1`, the result was inactive.
With `CCN(CC)CCCNc1nc(C)cc(COC)c1C#N`, the call was inactive.
For the molecule `CCOC(=O)c1cc2c(=O)n3ccccc3nc2n(Cc2ccc(Cl)cc2)c1=N`, the molecule was classed as inactive.
With `COc1ccc(C(=O)c2sc3nc(-c4ccc(OC)cc4)ccc3c2N)cc1`, the molecule was called inactive.
For `Cc1ccc2nc3c(cc(C(=O)NCc4ccccc4)c(=N)n3CCCn3ccnc3)c(=O)n2c1` the value was “inactive”; for `COCCCOc1cc(NCc2ccccc2)c2ncn(C(C)C)c2c1`, “inactive”; for `CC(C)(C)[C@H]1CCC(=O)N([C@H](CSc2ccccc2)Cc2ccccc2)CC1`, “inactive”.
